Screening data: PubChem, Johns Hopkins Ion Channel Center
Compounds with a hit are over-represented: about 3.5% of the library has one in this group of screens.
TMEM16A inh: TMEM16A chloride channel inhibitors, primary screen, cell-based, HTS; Anoctamin-1 (Mus musculus), Q8BHY3; HEK293 TMEM16A/YFP iodide influx fluorescence, ionomycin; normalized B-score (activity score, 25-100; higher = stronger inhibition) at 10 µM; 310,000 compounds, 1.2% hits; AID 588511, 2011;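 active = ratio plate-corrected score three or more library SD toward inhibition, starting fluorescence score within five deviations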;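 also: score derived from kinetic fluorescence span divided by baseline fluorescence per well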
Kir21 inh: inhibitors of mouse Kir2.1 inward-rectifier potassium channel. Inward rectifier potassium channel 2 (Mus musculus), P35561. AID 1672, 2009. HEK293-Kir2.1, FluxOR thallium flux fluorescence; active compounds read low. B-score at 10 µM. 310,000 compounds, 0.85% hits;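 active = fluorescence ratio B-score at or below minus 3 SD of library scores, with starting-brightness B-score within 2 SD, cut at about -4.2 in these data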;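 also: channel flux triggered by added potassium and thallium sulfate stimulus; B-score of peak minus minimum fluorescence over baseline after thallium stimulus; more negative B-score means stronger Kir2.1 block with less thallium influx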
Target sequence (P35561 whole entry, looked up): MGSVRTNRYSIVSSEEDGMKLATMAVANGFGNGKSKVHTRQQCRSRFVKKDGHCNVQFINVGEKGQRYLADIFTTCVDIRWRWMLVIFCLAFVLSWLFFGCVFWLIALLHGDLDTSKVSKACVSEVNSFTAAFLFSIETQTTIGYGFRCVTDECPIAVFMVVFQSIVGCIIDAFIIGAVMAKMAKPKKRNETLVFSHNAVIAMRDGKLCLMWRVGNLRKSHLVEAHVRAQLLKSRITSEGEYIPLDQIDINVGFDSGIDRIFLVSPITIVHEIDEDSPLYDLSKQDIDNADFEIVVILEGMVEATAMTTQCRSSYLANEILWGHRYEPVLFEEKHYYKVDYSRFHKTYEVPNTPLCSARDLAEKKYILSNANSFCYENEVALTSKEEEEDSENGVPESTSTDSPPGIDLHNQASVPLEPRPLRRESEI
KCNK9 block: KCNK9 potassium channel inhibitors, primary screen, HEK293 cells, thallium flux. Potassium channel subfamily K member 9 (Homo sapiens), Q9NPC2. FluxOR thallium flux fluorescence; active compounds read low. B-score at 10 µM. 310,000 compounds, 1.2% hits. AID 488922, 2010;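 active = ratio B-score over 3 SD below the library mean, with starting fluorescence within 5 SD of its mean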;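 also: negative B-score means less thallium flux so channel inhibition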
KCNK3 block: human KCNK3 channel inhibitors, primary screen, CHO cells, FluxOR thallium flux, B-score. FluxOR fluorescence; active compounds read low. B-score at 10 µM. 340,000 compounds, 0.84% hits. AID 602410, 2012;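 active = B-score under library mean minus 4 SD, starting fluorescence ratio at most library mean plus 5 SD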;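 also: more negative B-score means stronger inhibition of thallium flux through KCNK3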
ANO1 activ: TMEM16A chloride channel activators or potentiators, primary screen, cell-based, HTS; 340,000 compounds, 0.3% hits; HEK293 TMEM16A/YFP-H148Q/I152L, iodide quench fluorescence; active compounds read low; B-score at 10 µM;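 active = fluorescence-ratio B-score plate-corrected deviation score at least 3 library SD below zero, with starting fluorescence score within 5 deviations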;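 also: channel opened by trigger with iodide after compound preincubation; score built on the fluorescence ratio of max minus min over baseline; more negative score means more quench and so TMEM16A activation or potentiation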
KCNK9 inh conf: KCNK9 potassium channel inhibitors, confirmation, HEK293 cells, thallium flux, duplicate | shares compounds with KCNK9 block | FluxOR thallium flux fluorescence | inhibition, % at 10 µM | 4,900 compounds, 43% hits | AID 492992, 2010;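 active = thallium signal inhibited by more than 5 SD of the compound-free buffer control wells, on both duplicate plates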
Kir2-1 spec: mouse Kir2.1 channel inhibition, confirmation, selectivity assay for KCNK9 modulator project, cell-based, HEK293, thallium flux; shares compounds with KCNK9 block; Kir2.1 cells, FluxOR thallium flux fluorescence; inhibition, % at 10 µM; 4,900 compounds, 4% hits; AID 492993, 2010;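 active = thallium signal drop more than 5 SD beyond the mean of the no-compound control wells, seen in both duplicate plates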;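 also: signal is fluorescence rise after thallium addition divided by baseline fluorescence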
HEK293 Tl ctr: thallium flux in non-induced HEK293 cells, confirmation, counter-screen for KCNK9 inhibitor project, cell-based, second counter screen, non-induced KCNK9-HEK293 | shares compounds with KCNK9 block | FluxOR thallium flux | inhibition, % at 10 µM | 4,900 compounds, 40% hits;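 active = thallium signal drop beyond 5 SD of the untreated control mean, on both duplicate plates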
Large screens that a line does not name were inactive (follow-up assays come after a bar, where shown).

C/C(=N\N(Cc1ccccc1)c1ccccc1)c1cccnc1	none
Cc1ccc(C(=O)NCCNc2ccc([N+](=O)[O-])cc2C(F)(F)F)cc1	none
O=C(NCc1ccccc1)c1ccc(C(=O)N(C2CCCCC2)C2CCCCC2)cc1	KCNK9 block -8.9 | KCNK9 inh conf inactive | Kir2-1 spec inactive | HEK293 Tl ctr 32%
O=C(Nc1cccnc1)c1ccc2nc(-c3ccccc3)c(-c3ccccc3)nc2c1	KCNK9 block -10.9 | KCNK9 inh conf 42.0% | Kir2-1 spec inactive | HEK293 Tl ctr 39.5%
CN(C)/N=C/c1ccc(Sc2ccccc2[N+](=O)[O-])o1	none | KCNK9 inh conf inactive | Kir2-1 spec inactive | HEK293 Tl ctr inactive
Cc1ccc(C)c(NC(=S)N/N=C2/CCCCc3ccccc32)c1	none | KCNK9 inh conf inactive | Kir2-1 spec inactive | HEK293 Tl ctr inactive
CC(C)OC(=O)CSc1nc(Cc2cccs2)nc2ccccc12	Kir21 inh -4.4, KCNK9 block -12 | KCNK9 inh conf 54% | Kir2-1 spec 45% | HEK293 Tl ctr 32%
C/C(=N/NC(=O)CNC(=O)CCc1ccccc1)c1ccc(Cl)cc1	none
CCCNC(=O)c1onc(CSc2ccc(Cl)cc2)c1C(=O)NC(C)C	none | KCNK9 inh conf inactive | Kir2-1 spec inactive | HEK293 Tl ctr inactive
CCCCCCCn1c2c(c(=N)c3ccccc31)CCC2	TMEM16A inh 100, Kir21 inh -6.7, KCNK9 block -10, KCNK3 block -11, ANO1 activ -5.1 | KCNK9 inh conf 47% | Kir2-1 spec 77% | HEK293 Tl ctr inactive
C/C(=N\NC(=S)NCCc1ccccc1)c1ccc(C)cc1	none | KCNK9 inh conf inactive | Kir2-1 spec inactive | HEK293 Tl ctr inactive
CCn1c(C)c(CS(=O)(=O)c2ccccc2)[nH]c1=O	none
CCN(CC)S(=O)(=O)c1ccc(N2CCc3ccccc3C2)nc1	none | KCNK9 inh conf inactive | Kir2-1 spec inactive | HEK293 Tl ctr inactive
CCc1nccn1CCC(=O)NC1CCCc2c1cnn2-c1ccc(F)cc1F (stereo not drawn)	none
S=c1[nH]nc(-c2cc3c(s2)-c2ccccc2CC3)o1	none | KCNK9 inh conf inactive | Kir2-1 spec inactive | HEK293 Tl ctr inactive
Cc1cc(C)cc(NS(=O)(=O)c2c(C(=O)N3CCOCC3)c(C)n(C)c2C)c1	none
Fc1ccc(C2c3[nH]c4ccccc4c3CCN2Cc2ccoc2)cc1 (stereo not drawn)	none | KCNK9 inh conf inactive | Kir2-1 spec inactive | HEK293 Tl ctr inactive
COc1cc(/C=C2\SC(=S)N(NS(=O)(=O)c3ccc(C)cc3)C2=O)cc(OC)c1OC	none | KCNK9 inh conf inactive | Kir2-1 spec inactive | HEK293 Tl ctr inactive
CCCCn1c(N)c(N(CC(C)C)C(=O)CC2OC(=O)c3ccccc32)c(=O)[nH]c1=O (stereo not drawn)	none
O=C(OCCN(C1=NS(=O)(=O)c2ccccc21)c1ccccc1Cl)c1ccc(Cl)cc1	KCNK9 block -8.1 | KCNK9 inh conf 30% | Kir2-1 spec inactive | HEK293 Tl ctr 30%
N#Cc1ccc(-c2ccc(Cl)cc2)nc1SCC(=O)c1cccc(Cl)c1	none
CCn1cc(C2=NC(CC(C)C)CO2)c2ccccc21 (stereo not drawn)	none | KCNK9 inh conf inactive | Kir2-1 spec inactive | HEK293 Tl ctr inactive
CSCCC(NS(=O)(=O)c1ccc(Cl)cc1)C(=O)OCc1c(Cl)cccc1Cl (stereo not drawn)	KCNK9 block -9.2 | KCNK9 inh conf 36% | Kir2-1 spec inactive | HEK293 Tl ctr 36%
CCN(CC)S(=O)(=O)c1ccc2c(c1)nc(SC(C)C(=O)NCC1CCCO1)n2CC (stereo not drawn)	none | KCNK9 inh conf inactive | Kir2-1 spec inactive | HEK293 Tl ctr inactive
CN(Cc1ccc(Cl)c(Cl)c1)C(=O)C1CSC2(C)CCC(=O)N12 (stereo not drawn)	none (no result: TMEM16A inh, Kir21 inh, KCNK9 block)
Cn1c(=O)c(C(=O)NCCCc2ccccc2)c(O)c2ccccc21	none | KCNK9 inh conf inactive | Kir2-1 spec inactive | HEK293 Tl ctr 28%
COC(=O)c1onc(-c2c(Cl)cccc2Cl)c1C(=O)OC	none
COC(=O)c1cc2sccc2n1Cc1nc(-c2ccc(OC)cc2)oc1C	none
CCOC(=O)c1c(NC(=O)CSc2nnc(-c3ccc(OC)cc3)o2)sc2c1CCC2	none | KCNK9 inh conf inactive | Kir2-1 spec inactive | HEK293 Tl ctr inactive
Cc1ccc(Nc2nc(N)nc(-c3oc4ccccc4c3C)n2)cc1	none
Cc1cc(C(=O)COC(=O)CCC(=O)c2ccc3c(c2)OCCO3)c(C)n1Cc1ccco1	none | KCNK9 inh conf inactive | Kir2-1 spec inactive | HEK293 Tl ctr inactive
Cc1cc(C)c2nc(N(CCN(C)C)C(=O)c3ccc4ccccc4c3)sc2c1	none | KCNK9 inh conf inactive | Kir2-1 spec inactive | HEK293 Tl ctr inactive
CC[n+]1c(/C=C/N(C)c2ccccc2)n(-c2ccccc2)c2ccc(-c3nc4ccccc4s3)cc21	Kir21 inh -7, KCNK9 block -16, KCNK3 block -9.7 | KCNK9 inh conf 90% | Kir2-1 spec 78% | HEK293 Tl ctr 76%
COC(=O)c1csc(S(=O)(=O)N2CCOCC2)c1OC	none
CCCOC(=O)C1=C(C)NC2=C(C(=O)C(C(=O)OC)C(C)C2)C1c1ccc(N(CC)CC)cc1 (stereo not drawn)	none
CCC(CC)C(=O)OCC(=O)Nc1cc(OC)c([N+](=O)[O-])cc1C	none
CCN(CC)c1ccc(C(=O)N/N=C(\C)c2ccc(O)cc2)cc1	none
Cc1cccc(N2CCN(C3=NC(=O)C(Cc4ccccc4)S3)CC2)c1 (stereo not drawn)	none
CC1CCCN(c2nc(-c3cccnc3)nc3scc(-c4ccccc4)c23)C1 (stereo not drawn)	KCNK9 block -9.1 | KCNK9 inh conf 35% | Kir2-1 spec inactive | HEK293 Tl ctr 35%
Cc1noc(C)c1CSc1nc2ccccc2c(=O)n1-c1ccc(F)cc1F	none | KCNK9 inh conf inactive | Kir2-1 spec inactive | HEK293 Tl ctr 25%
COc1ccc(C(=O)N2c3cc4c(cc3C(C)=CC2(C)C)OCO4)cc1	KCNK9 block -11 (no result: TMEM16A inh) | KCNK9 inh conf 26% | Kir2-1 spec inactive | HEK293 Tl ctr 42%
COc1ccccc1NC(=O)CSc1nnc(-c2ccc(C)cc2)o1	none
Cc1cc(C(C)(C)C)cc(C)c1Cn1c2[n+](c3ccc(C(F)(F)F)cc31)CCCCC2	Kir21 inh -7.2, KCNK9 block -11 | KCNK9 inh conf 71% | Kir2-1 spec inactive | HEK293 Tl ctr inactive
